Laboratory results as given in PubChem BioAssay AID457 (Sanford-Burnham Center for Chemical Genomics, 2006).
The whole screen tested about 10,000 compounds, of which about 20 (0.2%) were called active. How the calls were made is not given here. These entries were drawn from the full list.

experiment: boosters of cytokine-driven VCAM-1 levels – imaging, high-content imaging, pooled HUVEC, TNFa stimulus (AID 457); conditions: TNFa-induced VCAM-1 immunofluorescence imaging; concentration not given here

augmentation, inactive:
O=C(c1cccc2c1C(=O)N(Cc1cccnc1)C2)N1CCN(c2ccccc2)CC1, Cc1nnc2ccc(N3CCC4(CC3)OCCO4)nn12, Cc1nc(CCNS(=O)(=O)c2cccs2)cs1, CC(O)CN1C(=O)C(CC(=O)Nc2ccc(Cl)cc2)SC1=Nc1ccccc1 (centres undefined), CCn1c(SCC(=O)C(C)(C)C)nnc1-c1cnccn1, c1ccc(CCNc2ccc3nncn3n2)cc1, O=C(NCc1nc2ccccc2[nH]1)c1ccc(Cl)c(S(=O)(=O)N2CCCC2)c1, Cc1cccc(Nc2nc(N)nc(CN3CCC(C(N)=O)CC3)n2)c1C, O=C(Nc1cccc(NC(=O)c2ccco2)c1)c1ccc2c(c1)OCO2, COc1ccccc1OCCn1c(=O)sc2ccccc21, O=C(Cc1ccccc1)Nc1ccc(CN2CCOCC2)cc1, Cc1ccc2[nH]c(=O)c3cc(C(=O)NCCN4CCN(C)CC4)sc3c2c1, CCOC(=O)N1CCN(C(=O)CSc2cc(C)nc3c(-c4ccccc4OC)c(C)nn23)CC1, COc1ccc(-c2nc(C#N)c(N3CCN(c4ccccc4)CC3)o2)cc1, CC(C)CNC(=O)c1ccccc1NC(=O)c1ccc(CN2CCOCC2)cc1, CCCN1CCN(CCCNC(=O)C2CCCN(c3nc4ccc(OCC)cc4s3)C2)CC1 (centres undefined), CC(C)N(C(=O)N1CCC(c2nc(-c3ccncc3)no2)CC1)C(C)C, O=C(CN1C(=O)CC(c2ccco2)Sc2ccccc21)Nc1ccccc1F (centres undefined), CC(O)c1c(OCc2ccccc2)ncnc1OCc1ccccc1 (centres undefined), O=C(O)c1cc2c(s1)CCCC2, CCOC(=O)CN1CC23C=CC(O2)C(C(=O)NC2CCCC2)C3C1=O (centres undefined), CCOc1ccc2cc(C#N)c(SCC(=O)N3CCC(C)CC3)nc2c1, CC(=O)Nc1sc2c(c1C#N)CCCCC2, CCCOc1ccc(S(=O)(=O)NCCCN2CCOCC2)c2ccccc12, O=C(Cn1ccc2ccccc2c1=O)Nc1ccc2c(c1)OCO2, CCOCCn1cnc2sc(C(=O)Nc3nc(C)c(C(=O)OCC)s3)c(C)c2c1=O, Nc1nc2ccccc2n1C(=O)CCc1ccccc1, Cc1sc2nc(CN3CCN(S(=O)(=O)c4cccc5nonc45)CC3)[nH]c(=O)c2c1C, O=C(CN1CCC(n2nnc3ccccc32)CC1)Nc1ccc2c(c1)CCC2, O=C(Nc1ncc(Cc2ccccc2)s1)C1CCCO1 (centres undefined), O=C(Cc1c(F)cccc1Cl)Nc1ccncc1, CCCCCCc1ccc(-c2ncc(N)cn2)cc1, CCc1nnc(NC(=O)CSc2nnc(-c3ccoc3C)n2CC(C)C)s1, COc1nc(C)ccc1-c1noc(-c2ccncc2)n1, Cc1noc(/C=C/N(C)C)c1S(=O)(=O)N1CCc2ccccc21, O=C(Nc1ccc2c(c1)OCCO2)c1cnc2n(c1=O)CCS2, Cc1[nH]nc(N=CC2=C(O)CC(C)(C)CC2=O)c1-c1ccccc1, Cc1csc(SCCn2c(N3CCCC3)nc3c2c(=O)[nH]c(=O)n3C)n1, O=C(Nc1ccccc1Cl)c1c(F)c(F)c(F)c(F)c1F, O=C(COc1nnnc2ccccc12)N1CCCc2ccccc21, CC1(C)CC(=O)c2cnc(NCc3ccco3)nc2C1, COC(=O)C1=C(C)OC(N)=C(C#N)C1c1c(C)nn(-c2ccccc2)c1Cl (centres undefined), CCCNC(=O)c1cc(S(=O)(=O)N2CCc3ccccc32)ccc1F, O=C(CSc1ncc(-c2ccc(F)cc2)[nH]1)N1CCCCC1, CC(C)OC(=O)CSc1nnc(-c2ccc(O)cc2)n1Cc1ccccc1, CSC1CCCCC1(O)CSc1nc2c(cc1C#N)CCCC2 (centres undefined), Cc1cc(C)cc(NC(=O)C2CCCN(c3nccc(C)n3)C2)c1 (centres undefined), Cn1c(/C=N/n2cnnc2)nc2ccccc21, Cc1ccccc1NC(=O)C1CCN(c2cnccn2)CC1, O=C(Nc1cccnc1)Nc1ccc(F)c(Cl)c1, C(=C\c1ccccc1)/CN1CCN(Cc2ccc3c(c2)OCCO3)CC1, CCOC(=O)N1CCN(CCC(=O)c2ccc(Cl)cc2)CC1, CCOC(=O)CSc1nc2ccccc2n1CC(=O)N1CCN(c2ccccc2)CC1, COc1ccccc1C(=O)NCC(=O)Nc1ccccc1, CCC(C)(C)NC(=O)CN(C(=O)c1snc(C(N)=O)c1N)c1ccc2c(c1)OCO2, COC(=O)c1ccccc1NC(=O)C1CC(=O)N(c2ccc(F)cc2)C1 (centres undefined), Cc1cc(Cl)c(S(=O)(=O)N2CCN(c3ccc(F)cc3)CC2)cc1OCC(N)=O, Cc1ccc(-n2nnnc2SCC(=O)N2CCN(C(=O)c3ccco3)CC2)c(C)c1, O=S(CC(O)COCc1ccc(Cl)cc1)c1ccccn1 (centres undefined)
